# Test results taken from the supplement of paper PMC8253809.
# Tested on: DIPGX29 (H3.3 K27M diffuse intrinsic pontine glioma line)
# Experiment: growth inhibition (% activity, log2 RLU normalised to DMSO / staurosporine); higher = more growth inhibition
# Details: 33 µM
# How it was run: (§1)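 On Geltrex-coated 384-well plates, pHGG cell lines and H9-derived neural stem cells were grown with approved drugs pinned in at a single final concentration of about 33 μM, in triplicate, for 7 days at 37 °C, 5% CO2. Per-plate normalisation of log2-transformed CellTiter-Glo luminescence to % activity between solvent and positive control wells followed. Each growth-inhibition value is the median over the replicates.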
row,SMILES,growth inhibition
1,CC=CC1=C(C(=O)O)N2C(=O)[C@@H](NC(=O)[C@H](N)c3ccc(O)cc3)[C@H]2SC1,-1.6%
2,O=C1[C@@H]2[C@H]3CC[C@H](C3)[C@@H]2C(=O)N1C[C@@H]1CCCC[C@H]1CN1CCN(c2nsc3ccccc23)CC1,-3.28%
3,CC(=O)S[C@@H]1CC2=CC(=O)CC[C@]2(C)[C@H]2CC[C@@]3(C)[C@@H](CC[C@@]34CCC(=O)O4)[C@H]12,1.45%
4,NCCC(O)(P(=O)(O)O)P(=O)(O)O,0.943%
5,CCN(CC)C(=O)C1(c2ccccc2)CC1CN (stereo not drawn),0.721%
6,NC12CC3CC(CC(C3)C1)C2,0.311%
7,COc1ccc2cc(CCC(C)=O)ccc2c1,-3.29%
8,Nc1ccc(/N=N/c2ccccc2)c(N)n1,-3.96%
9,CN(C)C/C=C/C(=O)Nc1cc2c(Nc3ccc(F)c(Cl)c3)ncnc2cc1O[C@H]1CCOC1,21.1%
10,CC(C)OC(=O)C(C)(C)Oc1ccc(C(=O)c2ccc(Cl)cc2)cc1,3.79%
11,CCOc1ccccc1OC(c1ccccc1)C1CNCCO1 (stereo not drawn),0.58%
12,Cn1c(=O)c2c(ncn2CC(O)CO)n(C)c1=O (stereo not drawn),1.16%
13,CCCCCN(C)CCC(O)(P(=O)(O)O)P(=O)(O)O,-3.97%
14,COc1ccc(-n2nc(C(N)=O)c3c2C(=O)N(c2ccc(N4CCCCC4=O)cc2)CC3)cc1,-1.17%
15,O=C(O)CCc1nc(-c2ccccc2)c(-c2ccccc2)o1,-0.808%
16,N=C(N)NCCN1CCCCCCC1,1.99%
17,CCCc1nn(C)c2c(=O)[nH]c(-c3cc(S(=O)(=O)N4CCN(C)CC4)ccc3OCC)nc12,0.246%
18,Cc1cccc(Nc2ccncc2S(=O)(=O)NC(=O)NC(C)C)c1,-1.52%
19,NC(=O)CC[C@H](N)C(=O)O,-1.66%
20,CO[C@H]1C(=O)[C@]2(C)[C@@H](OC)C[C@H]3OC[C@@]3(OC(C)=O)[C@H]2[C@H](OC(=O)c2ccccc2)[C@]2(O)C[C@H](OC(=O)[C@H](O)[C@@H](NC(=O)OC(C)(C)C)c3ccccc3)C(C)=C1C2(C)C,6.45%

row,SMILES,growth inhibition
1,CC(C(=O)O)c1ccc(C(=O)c2cccs2)cc1 (stereo not drawn),-1.23%
2,CC(=O)OCC(=O)[C@@]1(O)[C@H](C)C[C@H]2[C@@H]3CCC4=CC(=O)C=C[C@]4(C)[C@@]3(F)[C@@H](O)C[C@@]21C,6.47%
3,C[C@@H](c1ncncc1F)[C@](O)(Cn1cncn1)c1ccc(F)cc1F,0.619%
4,COc1nc(C)nc(Cl)c1NC1=NCCN1,-1.42%
5,C[C@H](Cc1cc2c(c(C(N)=O)c1)N(CCCO)CC2)NCCOc1ccccc1OCC(F)(F)F,1.54%
6,CC(C)(Oc1ccc(Cl)cc1)C(=O)O,-2.6%
7,N[C@@H]1CCCCN(c2c(F)cc3c(=O)c(C(=O)O)cn(C4CC4)c3c2Cl)C1,-3.25%
8,COc1cc(NS(=O)(=O)c2ccc(N)cc2)nc(OC)n1,1.59%
9,CCC(NC(C)C)C(O)c1ccc(O)c(O)c1 (stereo not drawn),2.91%
10,CCN(CC)C(=S)SSC(=S)N(CC)CC,1.19%
11,Cc1nc(Nc2ncc(C(=O)Nc3c(C)cccc3Cl)s2)cc(N2CCN(CCO)CC2)n1,8.3%
12,COC(=O)C1=C(C)NC(C)=C(C(=O)OC2CCCN(Cc3ccccc3)C2)C1c1cccc([N+](=O)[O-])c1 (stereo not drawn),3.05%
13,N[C@@H](Cc1cc(I)c(Oc2ccc(O)c(I)c2)c(I)c1)C(=O)O,3.32%
14,O=C([O-])[C@H](O)[C@@H](O)[C@H](O)[C@H](O)CO.[Na+],0.856%
15,CN(C/C=C/c1ccccc1)Cc1cccc2ccccc12,1.23%
16,[O-][n+]1cccc(CO)c1,-0.666%
17,CNC(=C[N+](=O)[O-])NCCSCc1csc(CN(C)C)n1,-0.765%
18,Cc1ccc(C)c(OCCCC(C)(C)C(=O)O)c1,-0.441%
19,N#Cc1ccc(C(c2ccc(C#N)cc2)n2cncn2)cc1,-0.88%

# Tested on: DIPGX37 (H3.3 K27M diffuse intrinsic pontine glioma line)
# Experiment: as above
# Details: 33 µM
# How it was run: as §1
row,SMILES,growth inhibition
1,CC=CC1=C(C(=O)O)N2C(=O)[C@@H](NC(=O)[C@H](N)c3ccc(O)cc3)[C@H]2SC1,0.508%
2,O=C1[C@@H]2[C@H]3CC[C@H](C3)[C@@H]2C(=O)N1C[C@@H]1CCCC[C@H]1CN1CCN(c2nsc3ccccc23)CC1,0.212%
3,CC(=O)S[C@@H]1CC2=CC(=O)CC[C@]2(C)[C@H]2CC[C@@]3(C)[C@@H](CC[C@@]34CCC(=O)O4)[C@H]12,4.15%
4,NCCC(O)(P(=O)(O)O)P(=O)(O)O,2.91%
5,CCN(CC)C(=O)C1(c2ccccc2)CC1CN (stereo not drawn),0.301%
6,NC12CC3CC(CC(C3)C1)C2,-1.43%
7,COc1ccc2cc(CCC(C)=O)ccc2c1,-0.34%
8,Nc1ccc(/N=N/c2ccccc2)c(N)n1,-2.54%
9,CN(C)C/C=C/C(=O)Nc1cc2c(Nc3ccc(F)c(Cl)c3)ncnc2cc1O[C@H]1CCOC1,8.76%
10,CC(C)OC(=O)C(C)(C)Oc1ccc(C(=O)c2ccc(Cl)cc2)cc1,2.12%
11,CCOc1ccccc1OC(c1ccccc1)C1CNCCO1 (stereo not drawn),2.23%
12,Cn1c(=O)c2c(ncn2CC(O)CO)n(C)c1=O (stereo not drawn),3.99%
13,CCCCCN(C)CCC(O)(P(=O)(O)O)P(=O)(O)O,2.62%
14,COc1ccc(-n2nc(C(N)=O)c3c2C(=O)N(c2ccc(N4CCCCC4=O)cc2)CC3)cc1,-0.875%
15,O=C(O)CCc1nc(-c2ccccc2)c(-c2ccccc2)o1,1.84%
16,N=C(N)NCCN1CCCCCCC1,-0.0479%
17,CCCc1nn(C)c2c(=O)[nH]c(-c3cc(S(=O)(=O)N4CCN(C)CC4)ccc3OCC)nc12,-4.11%
18,Cc1cccc(Nc2ccncc2S(=O)(=O)NC(=O)NC(C)C)c1,1.45%
19,NC(=O)CC[C@H](N)C(=O)O,0.802%
20,CO[C@H]1C(=O)[C@]2(C)[C@@H](OC)C[C@H]3OC[C@@]3(OC(C)=O)[C@H]2[C@H](OC(=O)c2ccccc2)[C@]2(O)C[C@H](OC(=O)[C@H](O)[C@@H](NC(=O)OC(C)(C)C)c3ccccc3)C(C)=C1C2(C)C,5.31%

row,SMILES,growth inhibition
1,CC(C(=O)O)c1ccc(C(=O)c2cccs2)cc1 (stereo not drawn),-0.791%
2,CC(=O)OCC(=O)[C@@]1(O)[C@H](C)C[C@H]2[C@@H]3CCC4=CC(=O)C=C[C@]4(C)[C@@]3(F)[C@@H](O)C[C@@]21C,3.67%
3,C[C@@H](c1ncncc1F)[C@](O)(Cn1cncn1)c1ccc(F)cc1F,-0.0255%
4,COc1nc(C)nc(Cl)c1NC1=NCCN1,-1.39%
5,C[C@H](Cc1cc2c(c(C(N)=O)c1)N(CCCO)CC2)NCCOc1ccccc1OCC(F)(F)F,2.46%
6,CC(C)(Oc1ccc(Cl)cc1)C(=O)O,1.37%
7,N[C@@H]1CCCCN(c2c(F)cc3c(=O)c(C(=O)O)cn(C4CC4)c3c2Cl)C1,-0.479%
8,COc1cc(NS(=O)(=O)c2ccc(N)cc2)nc(OC)n1,1.08%
9,CCC(NC(C)C)C(O)c1ccc(O)c(O)c1 (stereo not drawn),3.09%
10,CCN(CC)C(=S)SSC(=S)N(CC)CC,3.53%
11,Cc1nc(Nc2ncc(C(=O)Nc3c(C)cccc3Cl)s2)cc(N2CCN(CCO)CC2)n1,-3.6%
12,COC(=O)C1=C(C)NC(C)=C(C(=O)OC2CCCN(Cc3ccccc3)C2)C1c1cccc([N+](=O)[O-])c1 (stereo not drawn),0.403%
13,N[C@@H](Cc1cc(I)c(Oc2ccc(O)c(I)c2)c(I)c1)C(=O)O,3.94%
14,O=C([O-])[C@H](O)[C@@H](O)[C@H](O)[C@H](O)CO.[Na+],4.24%
15,CN(C/C=C/c1ccccc1)Cc1cccc2ccccc12,-0.956%
16,[O-][n+]1cccc(CO)c1,1.68%
17,CNC(=C[N+](=O)[O-])NCCSCc1csc(CN(C)C)n1,-2.32%
18,Cc1ccc(C)c(OCCCC(C)(C)C(=O)O)c1,-0.0995%
19,N#Cc1ccc(C(c2ccc(C#N)cc2)n2cncn2)cc1,0.114%
